Each sequence was assayed against RUNX1 (Homo sapiens, UniProt Q01196 1-453) (assay: custom PBM; custom protein-binding microarray; buffer, salt, pH and temperature not stated; high values mean tight binding). Conditions: dsDNA, one strand shown.
RUNX1, sequence (Q01196 whole entry): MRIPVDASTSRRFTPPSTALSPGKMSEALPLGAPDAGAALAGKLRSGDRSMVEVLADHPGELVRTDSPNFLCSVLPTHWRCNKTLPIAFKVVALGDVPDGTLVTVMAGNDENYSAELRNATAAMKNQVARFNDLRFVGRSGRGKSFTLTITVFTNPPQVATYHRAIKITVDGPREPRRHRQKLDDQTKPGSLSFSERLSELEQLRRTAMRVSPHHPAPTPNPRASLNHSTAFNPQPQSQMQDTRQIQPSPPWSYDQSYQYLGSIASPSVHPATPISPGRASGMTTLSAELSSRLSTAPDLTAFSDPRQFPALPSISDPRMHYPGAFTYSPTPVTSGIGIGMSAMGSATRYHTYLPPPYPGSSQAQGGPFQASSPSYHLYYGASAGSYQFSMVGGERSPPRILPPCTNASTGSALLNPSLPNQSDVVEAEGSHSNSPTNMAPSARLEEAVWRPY

Binding signal, 11 log fluorescence intensity:
GCGCACATTTCCCGTCAATCATACACGCACACATACACATACACACATACACATACGCAC
GCATACGTCTGACGTCAGCCACATACGCACACATACACATACACACATACACATACGCAC
GCGCACATTTCCCGTAAAGCATACACGCACACATACACATACACACATACACATACGCAC
GCATACGGCTGACGTCAGCCACATACGCACACATACACATACACACATACACATACGCAC

— article PMC6602471
